Our source for the Potency, viability change, negative = cytotoxic and activity change, negative = cytotoxicity values is PubChem BioAssay (Tox21).

Assay [1] is described as follows: cAMP Responsive Elements (CRE) small molecule antagonists, cell-based qHTS assay: qHTS cell viability counter screen (AID 2060913). Further: nearly all actives have a fitted effect of over 40% in size. The method, boiled down:
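Steps: cells plated and held 18 hrs at 37 C/5% CO2; compounds and NKH477 (0.25 uM final) added; 3 hrs incubation; reporter substrate read; CellTiter-Glo added to measure cytotoxicity by luminescence.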

Assay [2] is described as follows: cAMP Responsive Elements (CRE) small molecule agonists, cell-based qHTS assay: qHTS cell viability counter screen (AID 2060914).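 Further: viability read after 3 h of compound exposure; nearly all actives have a fitted effect of over 50% in size.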 The procedure, abridged:
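HEK 293T CRE-bla; DMEM + 10% dialyzed FBS, 25 mM HEPES; 18 h pre-incubation; compound 3 h, 37 °C/5% CO2; CellTiter-Glo added after reporter read; luminescence after 30 min RT.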
A general note: Quantitative high-throughput screening tests each substance at several concentrations.

Records with an inconclusive call do not appear. Unmarked numbers belong to inactive results. Calls of active or inactive are those of the source. The call rests on the fitted dose curve; in most records, active means well fitted cell-killing curve with a large enough effect in the repeat runs; inconclusive means weak or mixed curves, or effect the other way; inactive means flat fitted curve, though single readings scatter.
On the % scale 0 is the no-effect control and ±100 the full control effect.

`CC(C(=O)O)c1ccc2c(c1)Cc1cccnc1O2` (stereo unspecified): the Potency result in assay [1] and in assay [2] was “inactive” throughout.

With `O=P(OC(CCl)CCl)(OC(CCl)CCl)OC(CCl)CCl`, the Potency entry in assay [1] and in assay [2] was “inactive” throughout.

For `CCCCCCCCOC(=O)c1ccc(O)cc1`, the Potency result in assay [1] and in assay [2] was “inactive” throughout.

Consider `N[C@H]1CN(c2c(F)cc3c(=O)c(C(=O)O)cn(C4C[C@H]4F)c3c2Cl)CC12CC2` (stereo partly specified), for which the Potency result in assay [1] and in assay [2] was “inactive” each time.

Turning to `CCCNCCC`, the Potency entry in assay [1] and in assay [2] was “inactive” each time.

As to `CCCN(CCC)CCc1cccc2c1CC(=O)N2`, the Potency entry in assay [1] and in assay [2] was “inactive” throughout.

In the case of `CCCCc1ccc(Cl)cc1`, the Potency entry in assay [1] and in assay [2] was “inactive” throughout.

For `CC1=C(/C=C/C(C)=C/C=C/C(C)=C/CO)C(C)(C)CCC1`, the Potency entry in assay [1] and in assay [2] was “inactive” each time.

`CC(CO)Oc1ccccc1` (stereo unspecified): the Potency result in assay [1] and in assay [2] was “inactive” each time.

`C1N2CN3CN1CN(C2)C3`: the Potency entry in assay [1] and in assay [2] was “inactive” each time.

`CCOC(=O)NNc1ccc(N(CC)CC(C)O)nn1` (stereo unspecified): the Potency result in assay [1] and in assay [2] was “inactive” in each case.

Turning to `CC(=O)SC[C@@H](Cc1ccccc1)C(=O)NCC(=O)OCc1ccccc1`, the Potency entry in assay [1] and in assay [2] was “inactive” in each case.

For `CCCCCOC(=O)COc1cc(N2C(=O)C3=C(CCCC3)C2=O)c(F)cc1Cl`, the Potency entry in assay [1] and in assay [2] was “inactive” each time.

As to `CCCCCCC(O)CCCCCCCCCCC(=O)O` (stereo unspecified), the Potency result in assay [1] and in assay [2] was “inactive” in each case.

As for `COc1cccc(N(C)C(=S)Oc2ccc3c(c2)CCCC3)n1`, the Potency entry in assay [1] and in assay [2] was “inactive” in each case.

In the case of `CCN(CC)C(=S)SSC(=S)N(CC)CC`, the Potency result in assay [1] and in assay [2] was “inactive” in each case.

With `CCc1cc(C2=C(C(=O)O)N(c3ccccc3C(F)(F)F)S(=O)(=O)c3ccccc32)cc2c1OCO2`, the Potency result in assay [1] and in assay [2] was “inactive” each time.

In the case of `Cc1ncc(COP(=O)(O)O)c(C=O)c1O`, the Potency result in assay [1] and in assay [2] was “inactive” throughout.

For the molecule `O=C(c1cc(O)c(O)c(O)c1)c1ccc(O)c(O)c1O`, the Potency result in assay [1] and in assay [2] was “inactive” in each case.

Regarding `COc1ccc(CN(CCN(C)C)c2ncccn2)cc1`, the Potency entry in assay [1] and in assay [2] was “inactive” in each case.

Turning to `CCc1ccccc1O`, the Potency entry in assay [1] and in assay [2] was “inactive” in each case.

In the case of `CC(=O)OCCC(C)C`, the Potency result in assay [1] and in assay [2] was “inactive” in each case.

Take `CCCCOC(=O)C(=O)OCCCC`: the Potency entry in assay [1] and in assay [2] was “inactive” in each case.

As for `O=C(O)c1ccccc1Nc1cccc(C(F)(F)F)c1`, the Potency entry in assay [1] and in assay [2] was “inactive” each time.

On to `CC(C)=CCCC(C)CCOC=O` (stereo unspecified), for which the Potency result in assay [1] and in assay [2] was “inactive” each time.

As to `O=C(O)C[C@H](O)C[C@H](O)/C=C/c1c(C2CC2)nc2ccccc2c1-c1ccc(F)cc1`, the viability change, negative = cytotoxic in assay [1] was 5.03% [at 18.9 µM]. Besides, the activity change, negative = cytotoxicity in assay [2] is 17.9% [at 18.9 µM].

Consider `CCOc1ccccc1OCC`, for which the Potency entry in assay [1] and in assay [2] was “inactive” throughout.

On to `CCC(C)(C)C1CCC(=O)CC1`, for which the Potency result in assay [1] and in assay [2] was “inactive” in each case.

On to `COc1cc2c(Nc3ccc(Br)cc3F)ncnc2cc1OCC1CCN(C)CC1`, for which the Potency entry in assay [1] and in assay [2] was “inactive” each time.

With `O=C1NC(=O)c2ccccc21`, the Potency entry in assay [1] and in assay [2] was “inactive” each time.

On to `CCOc1cc(OCC)c(C(=O)CCC(=O)O)cc1OCC`, for which the Potency entry in assay [1] and in assay [2] was “inactive” each time.

In the case of `c1ccc2[nH]c(-c3cscn3)nc2c1`, the Potency entry in assay [1] and in assay [2] was “inactive” throughout.

Consider `CCCCCCCCCCCCCCCCCCCl`, for which the viability change, negative = cytotoxic in assay [1] is -1.12% [at 8.39 µM]. Besides, the activity change, negative = cytotoxicity in assay [2] is -6.8% [at 8.39 µM].

As to `O=S(=O)(O)c1cc(O)c2ccc(Nc3ccccc3)cc2c1`, the Potency result in assay [1] and in assay [2] was “inactive” each time.

With `NC(=O)c1ccccc1N`, the Potency entry in assay [1] and in assay [2] was “inactive” in each case.

For the molecule `CN(C)c1ccc2nc3ccc(=[N+](C)C)cc-3sc2c1`, the Potency entry in assay [1] and in assay [2] was “inactive” each time.

Take `NS(=O)(=O)c1cc(C(=O)O)c(NCc2ccco2)cc1Cl`: the Potency entry in assay [1] and in assay [2] was “inactive” in each case.

As for `CCCCCc1ccc(Cl)cc1`, the Potency entry in assay [1] and in assay [2] was “inactive” each time.

With `CC(C)=CCO`, the Potency result in assay [1] and in assay [2] was “inactive” in each case.

`NNCCc1ccccc1`: the Potency entry in assay [1] and in assay [2] was “inactive” throughout.

With `OC[C@H]1O[C@@H](O[C@H]2[C@H](O)[C@@H](O)[C@H](O)O[C@@H]2CO)[C@H](O)[C@@H](O)[C@H]1O`, the Potency result in assay [1] and in assay [2] was “inactive” each time.

Regarding `CC(=O)O[C@H](CC(=O)[O-])C[N+](C)(C)C`, the Potency result in assay [1] and in assay [2] was “inactive” in each case.

Take `N[C@@H](CCC(=O)N[C@@H](CS)C(=O)NCC(=O)O)C(=O)O`: in assay [1], the viability change, negative = cytotoxic is 4.12% [at 18.9 µM]. In assay [2], the activity change, negative = cytotoxicity was -1.41% [at 18.9 µM].

In the case of `Cn1cc(S(C)=O)c(=O)c2ccc(F)cc21` (stereo unspecified), the Potency result in assay [1] and in assay [2] was “inactive” in each case.

Regarding `CCCCCCCCCCCCN(CCCCCCCCCCCC)CCCCCCCCCCCC`, the Potency entry in assay [1] and in assay [2] was “inactive” each time.

In the case of `[Cl][Pt-2]([Cl])([Cl])[Cl]`, the Potency result in assay [1] and in assay [2] was “inactive” in each case.

As for `COc1ccc(S(=O)(=O)Nc2nnc(CC(C)C)s2)cc1`, the Potency result in assay [1] and in assay [2] was “inactive” in each case.

For the molecule `CC(=O)Nc1ccccc1`, the Potency entry in assay [1] and in assay [2] was “inactive” throughout.

For `CCCCOC(=O)C(C)Oc1ccc(Oc2ccc(C(F)(F)F)cn2)cc1` (stereo unspecified), the Potency result in assay [1] and in assay [2] was “inactive” in each case.

Turning to `Nc1ccc(S(=O)(=O)NC(=O)c2ccccc2)cc1`, the Potency entry in assay [1] and in assay [2] was “inactive” each time.

For `CCO[Si](CCCNC(N)=O)(OCC)OCC`, the Potency entry in assay [1] and in assay [2] was “inactive” each time.

In the case of `O=C1[C@H](CC[C@H](O)c2ccc(F)cc2)[C@@H](c2ccc(O)cc2)N1c1ccc(F)cc1`, the Potency result in assay [1] and in assay [2] was “inactive” throughout.

In the case of `CCCCCCCCCCCCCCCS(=O)(=O)Oc1ccccc1`, the Potency entry in assay [1] and in assay [2] was “inactive” throughout.

With `NC(=O)NS(=O)(=O)c1ccc(Cl)cc1`, the Potency result in assay [1] and in assay [2] was “inactive” throughout.

Turning to `COc1c(C)c2c(c(O)c1C/C=C(\C)CCC(=O)OCCN1CCOCC1)C(=O)OC2`, the Potency entry in assay [1] and in assay [2] was “inactive” each time.

As for `Cc1ccccc1C=O`, the Potency result in assay [1] and in assay [2] was “inactive” throughout.

As to `CCCCCCCN`, the Potency result in assay [1] and in assay [2] was “inactive” throughout.

`CCCCCCCC/C=C\CCCCCCCC(=O)OCCOC(=O)CCCCCCC/C=C\CCCCCCCC`: the Potency result in assay [1] and in assay [2] was “inactive” throughout.
